{
  "source": "the supplement of paper PMC8728848",
  "assay_in_all_cases": "glycan array binding signal (z-score within array); higher = stronger binding",
  "conditions_in_all_cases": "glycan notation: IUPAC condensed, linker removed",
  "key": {"[1]": {"molecular_target": "Gal3S(b1-4)[Fuc(a1-3)]GlcNAc", "method_in_brief": "(§1)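 Glycan array data came from 3228 arrays in the Consortium for Functional Glycomics database, and only arrays with an available protein sequence were kept. Glycan names were put into IUPAC-condensed notation, and columns mapping to the same glycan were averaged. The binding signal is a within-array Z-score, averaged across arrays of one protein sequence run at different concentrations or buffers and across linkers. A negative Z-score can be read as non-binding.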"}, "[2]": {"molecular_target": "GalNAc(a1-3)GalNAc(b1-3)Gal(a1-4)Gal(b1-4)GlcNAc", "method_in_brief": "as §1"}, "Glc(a1-4)Glc": {"molecular_target": "Glc(a1-4)Glc", "method_in_brief": "as §1"}, "[3]": {"molecular_target": "GlcA3S(b1-3)Gal(b1-4)GlcNAc(b1-3)Gal(b1-4)Glc", "method_in_brief": "as §1"}, "[4]": {"molecular_target": "GlcNAc(a1-4)Gal(b1-3)GlcNAc", "method_in_brief": "as §1"}, "[5]": {"molecular_target": "GlcNAc(a1-4)Gal(b1-4)GlcNAc(b1-3)Gal(b1-4)Glc", "method_in_brief": "as §1"}, "[6]": {"molecular_target": "GlcNAc(b1-3)Gal(b1-4)GlcNAc(b1-2)Man(a1-3)[GlcNAc(b1-3)Gal(b1-4)GlcNAc(b1-2)Man(a1-6)]Man(b1-4)GlcNAc(b1-4)[Fuc(a1-6)]GlcNAc", "method_in_brief": "as §1"}, "[7]": {"molecular_target": "GlcNAc(b1-3)Gal(b1-4)GlcNAc(b1-2)[GlcNAc(b1-3)Gal(b1-4)GlcNAc(b1-6)]Man(a1-6)[GlcNAc(b1-3)Gal(b1-4)GlcNAc(b1-2)Man(a1-3)]Man(b1-4)GlcNAc(b1-4)GlcNAc", "method_in_brief": "as §1"}, "[8]": {"molecular_target": "GlcNAc(b1-3)Gal(b1-4)GlcNAc(b1-3)Gal(b1-4)GlcNAc(b1-2)Man(a1-3)[GlcNAc(b1-3)Gal(b1-4)GlcNAc(b1-3)Gal(b1-4)GlcNAc(b1-2)Man(a1-6)]Man(b1-4)GlcNAc(b1-4)[Fuc(a1-6)]GlcNAc", "method_in_brief": "as §1"}, "[9]": {"molecular_target": "GlcNAc(b1-3)[GlcNAc(b1-4)][GlcNAc(b1-6)]GlcNAc", "method_in_brief": "as §1"}, "[10]": {"molecular_target": "GlcNAc(b1-4)GlcNAc(b1-4)GlcNAc(b1-4)GlcNAc(b1-4)GlcNAc", "method_in_brief": "as §1"}, "GlcNAc(b1-6)GalNAc": {"molecular_target": "GlcNAc(b1-6)GalNAc", "method_in_brief": "as §1"}, "[11]": {"molecular_target": "GlcNAc6S(b1-3)Gal(b1-4)GlcNAc", "method_in_brief": "as §1"}, "[12]": {"molecular_target": "Man(a1-2)Man(a1-2)Man(a1-3)Man", "method_in_brief": "as §1"}, "Man(a1-3)[Man(a1-6)]Man": {"molecular_target": "Man(a1-3)[Man(a1-6)]Man", "method_in_brief": "as §1"}, "[13]": {"molecular_target": "Man(a1-3)[Man(a1-6)]Man(a1-6)[Man(a1-2)Man(a1-3)]Man(b1-4)GlcNAc(b1-4)GlcNAc", "method_in_brief": "as §1"}, "[14]": {"molecular_target": "Man(a1-3)[Man(a1-6)]Man(b1-4)GlcNAc(b1-4)GlcNAc", "method_in_brief": "as §1"}, "Man(a1-6)Man": {"molecular_target": "Man(a1-6)Man", "method_in_brief": "as §1"}, "[15]": {"molecular_target": "Neu5Ac(a2-3)Gal(b1-3)GalNAc", "method_in_brief": "as §1"}, "[16]": {"molecular_target": "Neu5Ac(a2-3)Gal(b1-4)GlcNAc(b1-2)Man(a1-3)[Neu5Ac(a2-3)Gal(b1-4)GlcNAc(b1-2)Man(a1-6)]Man(b1-4)GlcNAc(b1-4)[Fuc(a1-6)]GlcNAc", "method_in_brief": "as §1"}, "[17]": {"molecular_target": "Neu5Ac(a2-3)Gal(b1-4)GlcNAc(b1-3)Gal(b1-4)GlcNAc(b1-3)Gal(b1-4)GlcNAc(b1-2)Man(a1-3)[Neu5Ac(a2-3)Gal(b1-4)GlcNAc(b1-3)Gal(b1-4)GlcNAc(b1-3)Gal(b1-4)GlcNAc(b1-2)Man(a1-6)]GalNAc", "method_in_brief": "as §1"}, "[18]": {"molecular_target": "Neu5Ac(a2-3)Gal(b1-4)GlcNAc(b1-6)GalNAc", "method_in_brief": "as §1"}, "[19]": {"molecular_target": "Neu5Ac(a2-3)Gal(b1-4)[Fuc(a1-3)]GlcNAc(b1-3)GalNAc", "method_in_brief": "as §1"}, "[20]": {"molecular_target": "Neu5Ac(a2-3)[GalNAc(b1-4)]Gal(b1-4)Glc", "method_in_brief": "as §1"}, "[21]": {"molecular_target": "Neu5Ac(a2-6)Gal(b1-3)GlcNAc(b1-3)[Gal(b1-4)GlcNAc(b1-6)]Gal(b1-4)Glc", "method_in_brief": "as §1"}, "[22]": {"molecular_target": "Neu5Ac(a2-6)Gal(b1-4)GlcNAc(b1-2)Man(a1-3)[Man(a1-6)]Man(b1-4)GlcNAc(b1-4)GlcNAc", "method_in_brief": "as §1"}, "[23]": {"molecular_target": "Neu5Ac(a2-6)Gal(b1-4)GlcNAc(b1-2)Man(a1-3)[Neu5Ac(a2-6)Gal(b1-4)GlcNAc(b1-2)Man(a1-6)]Man(b1-4)GlcNAc(b1-4)GlcNAc", "method_in_brief": "as §1"}, "[24]": {"molecular_target": "Neu5Ac(a2-6)Gal(b1-4)GlcNAc(b1-2)Man(a1-3)[Neu5Ac(a2-6)Gal(b1-4)GlcNAc(b1-2)Man(a1-6)]Man(b1-4)GlcNAc(b1-4)[Fuc(a1-6)]GlcNAc", "method_in_brief": "as §1"}, "[25]": {"molecular_target": "Neu5Ac(a2-6)Gal(b1-4)GlcNAc(b1-2)Man(a1-6)[Gal(b1-4)GlcNAc(b1-2)Man(a1-3)]Man(b1-4)GlcNAc(b1-4)GlcNAc", "method_in_brief": "as §1"}, "[26]": {"molecular_target": "Neu5Ac(a2-6)Gal(b1-4)GlcNAc(b1-2)Man(a1-6)[Man(a1-3)]Man(b1-4)GlcNAc(b1-4)GlcNAc", "method_in_brief": "as §1"}, "Neu5Ac(a2-6)GalNAc": {"molecular_target": "Neu5Ac(a2-6)GalNAc", "method_in_brief": "as §1"}, "[27]": {"molecular_target": "Neu5Gc(a2-3)Gal(b1-3)[Fuc(a1-4)]GlcNAc", "method_in_brief": "as §1"}, "[28]": {"molecular_target": "Neu5Gc(a2-8)Neu5Ac(a2-3)Gal(b1-4)GlcNAc", "method_in_brief": "as §1"}},
  "note": "The entries come from a sample that favours the strongest signals as a whole.",
  "data": [
    {"binder": "RBMC1 (Vibrio cholerae) (protein) QQSQRVVTADNLMYLRSGFAIDAIGTTVNNLVGGPVQGTNGGVLRAPIALDQLQSVEVTSGLYNWGGYHIVAIKFTMKDGSSVLLGSTHYASNKKVETYTVPQGKRIKQINVWTGGWLVEGFQFVY", "values": [
      {"measurement": "glycan array binding signal (z-score)", "setting": "[1]", "result": -0.188},
      {"measurement": "glycan array binding signal (z-score)", "setting": "[2]", "result": -0.064},
      {"measurement": "glycan array binding signal (z-score)", "setting": "Glc(a1-4)Glc", "result": -0.216},
      {"measurement": "glycan array binding signal (z-score)", "setting": "[3]", "result": -0.217},
      {"measurement": "glycan array binding signal (z-score)", "setting": "[4]", "result": -0.355},
      {"measurement": "glycan array binding signal (z-score)", "setting": "[5]", "result": -0.284},
      {"measurement": "glycan array binding signal (z-score)", "setting": "[6]", "result": 2.83},
      {"measurement": "glycan array binding signal (z-score)", "setting": "[7]", "result": -0.295},
      {"measurement": "glycan array binding signal (z-score)", "setting": "[8]", "result": 2.5},
      {"measurement": "glycan array binding signal (z-score)", "setting": "[9]", "result": -0.158},
      {"measurement": "glycan array binding signal (z-score)", "setting": "[10]", "result": -0.358},
      {"measurement": "glycan array binding signal (z-score)", "setting": "GlcNAc(b1-6)GalNAc", "result": -0.289},
      {"measurement": "glycan array binding signal (z-score)", "setting": "[11]", "result": -0.267},
      {"measurement": "glycan array binding signal (z-score)", "setting": "[12]", "result": -0.395},
      {"measurement": "glycan array binding signal (z-score)", "setting": "Man(a1-3)[Man(a1-6)]Man", "result": 0.002},
      {"measurement": "glycan array binding signal (z-score)", "setting": "[13]", "result": 0.166},
      {"measurement": "glycan array binding signal (z-score)", "setting": "[14]", "result": 1.13},
      {"measurement": "glycan array binding signal (z-score)", "setting": "Man(a1-6)Man", "result": 1.1},
      {"measurement": "glycan array binding signal (z-score)", "setting": "[15]", "result": -0.226},
      {"measurement": "glycan array binding signal (z-score)", "setting": "[16]", "result": 3.39},
      {"measurement": "glycan array binding signal (z-score)", "setting": "[17]", "result": 0.281},
      {"measurement": "glycan array binding signal (z-score)", "setting": "[18]", "result": -0.114},
      {"measurement": "glycan array binding signal (z-score)", "setting": "[19]", "result": -0.194},
      {"measurement": "glycan array binding signal (z-score)", "setting": "[20]", "result": -0.432},
      {"measurement": "glycan array binding signal (z-score)", "setting": "[21]", "result": -0.461},
      {"measurement": "glycan array binding signal (z-score)", "setting": "[22]", "result": 10.4},
      {"measurement": "glycan array binding signal (z-score)", "setting": "[23]", "result": 4.94},
      {"measurement": "glycan array binding signal (z-score)", "setting": "[24]", "result": 11.9},
      {"measurement": "glycan array binding signal (z-score)", "setting": "[25]", "result": 3.13},
      {"measurement": "glycan array binding signal (z-score)", "setting": "[26]", "result": -0.031},
      {"measurement": "glycan array binding signal (z-score)", "setting": "Neu5Ac(a2-6)GalNAc", "result": -0.35},
      {"measurement": "glycan array binding signal (z-score)", "setting": "[27]", "result": -0.039},
      {"measurement": "glycan array binding signal (z-score)", "setting": "[28]", "result": -0.406}
    ]}
  ]
}
